The record followed here is PubChem BioAssay (NCI).

The panel holds about 83,000 compounds, 20% with a hit somewhere; the sample as a whole holds those more often.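 Percent growth is the endpoint: 0 to 100 indicates growth inhibition (40 means 60% inhibition), 0 means no net growth, and negative values indicate cell death.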 Unmarked numbers belong to inactive results. Active and inactive are the calls of the source. The calls were made as follows: active = growth percent below 10; inactive = the rest.

In the assay the test system is HL-60(TB) leukemia. The assay is described as follows: NCI-60 one-dose screen, 48 h (100 = growth as untreated, 0 = no growth, -100 = all killed). The settings on record: 10 µM unless noted.
With `Fc1ccc2nc(-c3cnn4cccnc34)sc2c1`, the growth is 96.7%.
`CCCn1cnc2c(c1=N)C(c1ccc(Cl)cc1)c1sc3c(CC)cccc3c1O2` (stereo not given): the growth was 0.217% (active).
As to `N#Cc1nc(-c2ccc(Cl)cc2)oc1N1CCC(S(=O)(=O)N2CCOCC2)CC1`, the growth is 112%.
Take `Fc1cc(F)cc(NNC(=S)c2ccccc2)c1`: the growth was 30.5%.
Regarding `Oc1ccc(-c2nc3ccc(/C(=N\N=C\c4ccc(Cl)cc4)c4ccccc4)cc3[nH]2)cc1`, the growth was 27.5%.
Consider `O=C1[C@@H]2Cc3c([nH]c4ccccc34)[C@@H](c3ccc(Cl)cc3)N2C(=O)CN1C1CCN(Cc2c(F)cccc2F)CC1`, for which the growth was 0.352% (active).
Take `CCOc1ccc(C(=O)Nc2ncc(Cc3ccc(F)cc3)s2)cc1`: the growth is 1.55% (active).
Take `Cc1ccc(C(=O)CSc2nc3ccccc3c(=O)n2C)cc1`: the growth was 87.4%.
`COc1ccc(NC2=CC(=O)C(C)=C(C)C2=O)cc1`: the growth was 80.2%.
Take `NS(=O)(=O)c1ccc(Nc2nc(N/N=C/C=C/c3ccccc3)nc(Nc3ccccc3)n2)cc1`: the growth is 38.6%.
`CCN1C(=O)N(CC)C2SC(N/N=C/C=C/c3ccccc3OC)=NC21` (stereo not given): the growth was -9.85% (active).
The result for `CCO/C=N/C1=C(C#N)C(c2ccc(Cl)cc2)c2sc3c(CC)cccc3c2O1` (stereo not given) reads -0.966% (active).
The result for `Oc1ccc(CSc2nnc(-c3ccncc3)n2-c2ccccc2)c2cccnc12` reads 10.9%; that for `CCCCc1nc2c(N)nc3ccccc3c2n1Cc1cccc(CN)c1`, 11.9%.
With `CC(=O)Nc1nc(C)c(-c2csc(Nc3ccccc3)n2)s1`, the growth is 33.6%.
